# Assay results from PubChem BioAssay (NCATS).
# Records with an inconclusive call do not appear. A number with no mark means an inactive call. Calls of active or inactive are those of the source. Unless noted, calls follow the shape of the dose curve; as a rule, active = well fitted curve in the direction sought with a large enough effect; inconclusive = small, poorly fitted or top-dose-only effect, or another doubt; inactive = no such curve, though single readings can be large; an effect the other way counts as inactive or inconclusive.
# Legend:
# [1] = target: Calcium and integrin-binding protein 1 (Homo sapiens) (UniProt Q99828); test: Primary qHTS for Identification of Calcium Integrin Binding Protein 1 (CIB1) Competitor (AID 1508620);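 also: GST tagged CIB1 binding a fluorescein labelled alphaIIb integrin peptide tracer; top concentration of the series differs between compounds; % is scaled to controls: 0 for no effect and ±100 for the full control effect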
# Sequence of Calcium and integrin-binding protein 1 (Homo sapiens) (Q99828 whole entry, looked up): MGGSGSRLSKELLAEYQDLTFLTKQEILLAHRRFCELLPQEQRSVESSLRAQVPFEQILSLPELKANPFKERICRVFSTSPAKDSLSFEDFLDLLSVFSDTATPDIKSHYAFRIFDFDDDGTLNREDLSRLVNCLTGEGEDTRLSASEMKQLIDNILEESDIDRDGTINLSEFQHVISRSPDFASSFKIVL
# In short: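 Fluorescence polarization competition: CIB1-GST (1 uM final) preincubated with compound 15 min at room temperature, then FITC-labeled alphaIIb peptide (100 nM final) added for another 15 min. Polarization read at Ex 480/Em 540.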
# [2] = Primary qHTS for inhibitors of nuclear receptor binding SET domain protein 2 (NSD2) in an RCH-ACV wild type WT cells (2C) (AID 1645877); also: nearly all actives have a fitted effect of over 70% in size; also: potency is read from the fitted curve at half-maximal effect
# [3] = Primary qHTS for inhibitors of nuclear receptor binding SET domain protein 2 (NSD2) in an isogenic RCH-ACV NSD2 p.E1099K mutant (9B) (AID 1645876); also: potency is read from the fitted curve at half-maximal effect; nearly all actives have a fitted effect of over 70% in size
# [4] = Primary qHTS for small molecule stabilizers of the endoplasmic reticulum resident proteome: Secreted ER Calcium Modulated Protein (SERCaMP) assay (AID 1508630); also: % is scaled to controls: 0 for no effect and ±100 for the full control effect
# In short: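 GLuc-SERCaMP-expressing SH-SY5Y cells, pretreated 16 h with compound, are challenged with thapsigargin to empty ER calcium stores; after 4 h, coelenterazine is added directly to the medium and luminescence is imaged.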
# [5] = target: N-terminal Xaa-Pro-Lys N-methyltransferase 1 (Homo sapiens) (UniProt Q9BV86); test: Confirmatory qHTS for Inhibitors of N-terminal methyltransferase 1 (NTMT1): MTaseGlo Assay (AID 1645874); also: potency is read from the fitted curve at half-maximal effect; nearly all actives have a fitted effect of over 65% in size
# Sequence of N-terminal Xaa-Pro-Lys N-methyltransferase 1 (Homo sapiens) (Q9BV86 whole entry, looked up): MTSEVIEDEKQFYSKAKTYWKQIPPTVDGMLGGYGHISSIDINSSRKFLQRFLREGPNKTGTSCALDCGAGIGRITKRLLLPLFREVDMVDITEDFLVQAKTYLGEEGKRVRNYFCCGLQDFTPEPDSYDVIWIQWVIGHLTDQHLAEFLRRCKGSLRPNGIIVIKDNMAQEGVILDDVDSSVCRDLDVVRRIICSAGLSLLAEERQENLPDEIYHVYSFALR
# In short: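 Luminescent MTase-Glo read-out of SAH. 125 nM NTMT1, 100 uM SAM, 1 uM SPKRIA substrate, 30 min RT reaction after 15 min compound preincubation. Normalized to no-enzyme and DMSO controls; Hill fit.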
# [6] = target: Cytochrome P450 2D6 (Homo sapiens) (UniProt P10635); test: Cytochrome P450 family 2 subfamily D member 6 (CYP2D6) small molecule antagonists: luciferase biochemical (cell-free) qHTS assay (AID 1645840; active = well fitted curve in the direction sought with a large enough effect in the repeat runs; an effect the other way counts as inactive or inconclusive; also: nearly all actives have a fitted effect of over 55% in size; also: potency is read from the fitted curve at half-maximal effect; as to activity change, negative = inhibition: series mostly up to about 57 µM; % is scaled to controls: 0 for no effect and ±100 for the full control effect)
# Sequence of Cytochrome P450 2D6 (Homo sapiens) (P10635 whole entry, looked up): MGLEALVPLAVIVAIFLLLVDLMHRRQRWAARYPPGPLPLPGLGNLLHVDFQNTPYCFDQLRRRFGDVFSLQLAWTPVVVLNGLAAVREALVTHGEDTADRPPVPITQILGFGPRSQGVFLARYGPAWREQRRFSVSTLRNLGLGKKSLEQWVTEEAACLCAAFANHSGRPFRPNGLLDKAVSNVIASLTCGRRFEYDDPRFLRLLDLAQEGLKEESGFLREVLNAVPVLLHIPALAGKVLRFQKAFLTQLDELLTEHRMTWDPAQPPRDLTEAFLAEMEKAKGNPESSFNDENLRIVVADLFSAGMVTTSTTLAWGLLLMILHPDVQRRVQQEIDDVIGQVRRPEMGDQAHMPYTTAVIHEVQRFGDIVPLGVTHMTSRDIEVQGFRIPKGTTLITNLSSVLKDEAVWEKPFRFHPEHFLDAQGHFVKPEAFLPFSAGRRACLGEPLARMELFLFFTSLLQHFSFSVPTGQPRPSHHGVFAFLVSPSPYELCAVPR
# In short: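 P450-Glo luminescent screen: recombinant CYP2D6 enzyme–proluciferin substrate mix preincubated with compound 10 min at room temperature, then NADPH regeneration added for 1 h at room temperature. Detection reagent added for 20 min; luciferin light read as relative luminescence units.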
compound,measurement,setting,value
C=C1/C(=C/C=C2\CCC[C@]3(C)[C@@H]([C@H](C)/C=C/[C@@H](C)C(C)C)CC[C@@H]23)C[C@@H](O)C[C@@H]1O,Potency,[1],inactive
same,Potency,[2],14.5 µM (active)
CCN(CC)CCCCCCNc1cc(OC)cc2c(C)ccnc12,Potency,[1],inactive
same,Potency,[2],12.9 µM (active)
CNS(=O)(=O)c1ccccc1Nc1nc(Nc2ccc(N3CCN(C)CC3)cc2OC)ncc1Br,Potency,[1],inactive
same,Potency,[3],0.649 µM (active)
same,Potency,[2],0.728 µM (active)
CS/C=C/C(=O)O[C@@H]1CCC2=CC(=O)C(=C(C)C)C[C@]2(C)[C@H]1C,Potency,[1],inactive
same,Potency,[2],11.3 µM (active)
C=C1C(=O)O[C@@H]2C[C@H](C)[C@@H]3CC(=O)C(C)=C3C[C@H]12,Potency,[1],inactive
same,Potency,[3],4.59 µM (active)
same,Potency,[2],2.58 µM (active)
C=C1CC[C@@H](O)[C@]2(C)CC[C@H]3C(=C)C(=O)O[C@@H]3[C@@H]12,Potency,[1],inactive
same,Potency,[3],20.5 µM (active)
same,Potency,[2],16.3 µM (active)
C=C1C(=O)O[C@@H]2/C=C(\CO)CC/C=C(\CO)[C@H](OC(C)=O)C(OC(=O)C(C)CC)C12 (some centres undefined),Potency,[1],inactive
same,Potency,[2],5.02 µM (active)
CC1CCC/C=C/C(=O)c2c(O)cc(O)cc2CC(=O)O1 (centres undefined),Potency,[1],inactive
same,Potency,[3],2.9 µM (active)
same,Potency,[2],2.05 µM (active)
COc1cc(OC)c(NC(=O)c2ccc(Cc3cc4c(cc3C)C(C)(C)CCC4(C)C)o2)c(OC)c1,Potency,[1],inactive
same,Potency,[2],23 µM (active)
O=C(O)c1ccc(N2C(=O)/C(=C/c3ccc(-c4ccc([N+](=O)[O-])cc4)o3)C=C2c2ccccc2)cc1,Potency,[1],inactive
same,Potency,[2],inactive
CO[C@H]1C[C@@H]2CC[C@@H](C)[C@@](O)(O2)C(=O)C(=O)N2CCCC[C@H]2C(=O)O[C@H]([C@@H](C)C[C@@H]2CC[C@@H](O)[C@H](OC)C2)CC(=O)[C@H](C)/C=C(\C)[C@@H](O)[C@@H](OC)C(=O)[C@H](C)C[C@H](C)/C=C/C=C/C=C/1C,Potency,[1],inactive
same,Potency,[2],25.8 µM (active)
C=C(C(=O)OC[C@H]1O[C@@H](OC(=O)/C=C/c2ccccc2)[C@H](O)[C@@H](O)[C@@H]1O)C(O)CO (some centres undefined),Potency,[1],inactive
same,Potency,[2],5.63 µM (active)
C=C1/C(=C/C=C2\CCC[C@]3(C)[C@@H]([C@@H](C)OCCC(O)(CC)CC)CC[C@@H]23)C[C@@H](O)C[C@@H]1O,Potency,[1],inactive
same,Potency,[2],20.5 µM (active)
C[C@@H]1O[C@@H](O[C@H]2CC[C@@]3(C)C(CC[C@]4(C)C3CC=C3[C@@H]5CC(C)(C)CC[C@]5(C(=O)O[C@@H]5O[C@H](CO)[C@@H](O)[C@H](O)[C@H]5O)CC[C@]34C)[C@]2(C)CO)[C@H](O)[C@H](O[C@@H]2O[C@H](CO)[C@@H](O)[C@H](O)[C@H]2O)[C@H]1O (some centres undefined),Potency,[1],inactive
same,Potency,[2],3.46 µM (active)
CN1CCN(c2ccc(-c3cccc(CN4CCOCC4)c3)cc2NC(=O)c2c[nH]c(=O)cc2C(F)(F)F)CC1,Potency,[1],inactive
same,Potency,[2],inactive
CN(C)CCCn1cc(C2=C(c3c[nH]c4ccccc34)C(=O)NC2=O)c2ccccc21,outcome,[4],inactive
same,Potency,[5],39.8 µM (active)
same,Potency,[3],5.78 µM (active)
same,Potency,[2],3.25 µM (active)
CN(C)CCOc1cc(NS(=O)(=O)c2c(Cl)cc(C(F)(F)F)cc2Cl)ccc1Cl,Potency,[6],16.9 µM (active)
CCN(CCNC(=O)Nc1ccccc1Br)c1cccc(C)c1,Potency,[6],1.9 µM (active)
C[C@@H]1O[C@@H](O[C@H]2[C@H](OC(=O)[C@]34CCC(C)(C)C[C@H]3C3=CCC5[C@@]6(C)C[C@H](O)[C@H](O[C@@H]7O[C@H](C(=O)O)[C@@H](O)[C@H](O)[C@H]7O)[C@@](C)(CO)C6[C@H](O)C[C@@]5(C)[C@]3(C)C[C@H]4O)O[C@@H](CO)[C@@H]2O)[C@H](O)[C@H](O)[C@H]1O[C@@H]1OC[C@@H](O)[C@H](O[C@H]2OC[C@](O)(CO)[C@H]2O)[C@H]1O (some centres undefined),"activity change, negative = inhibition",[1],1.16% [at 12.4 µM]
same,Potency,[2],0.122 µM (active)
O=C(c1cc(Cc2n[nH]c(=O)c3ccccc23)ccc1F)N1CCCNCC1,Potency,[6],inactive
C=C1C(=O)OC[C@@H]1C/C=C(\C)CC1CC(C)C(=O)O1 (some centres undefined),Potency,[1],inactive
same,Potency,[2],23 µM (active)
Cn1ncc(Cl)c1-c1cc(C(=O)N[C@H](CN)Cc2cccc(F)c2)sc1Cl,Potency,[6],2.68 µM (active)
COC[C@H](c1ccc(C(F)(F)F)cc1)N1CCN(C2(C)CCN(C(=O)c3c(C)ncnc3C)CC2)C[C@H]1C,Potency,[6],16.9 µM (active)
CC(=O)O[C@H]1CC[C@]2(C)[C@H]3CC[C@]4(C)Oc5oc(C)cc(=O)c5C[C@H]4[C@]3(C)CC[C@H]2C1(C)C,Potency,[1],inactive
same,Potency,[2],7.09 µM (active)
